Compounds with a hit are over-represented: about 19% of the library has one in this group of screens.
IL-1B inflam inh: qHTS for Inhibitors of Inflammasome Signaling: IL-1-beta AlphaLISA Primary Screen; activity change, % at 57.5 µM; AID 743279, 2014; hit rate 4.7% among 360,000; THP-1 LPS/ATP IL-1B secretion, AlphaLISA, 16 h; active compounds read low; in the data active means activity change below about -50%; inconclusive means mostly about -30% to -49%
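Secreted IL-1B measured by AlphaLISA bead assay after 16 h compound exposure of THP-1 cells; compounds (final up to 57.5 uM) added 1 h before LPS (250 ng/mL) and ATP (1.25 mM) stimulation; lower signal means less secretion.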
HT1080 IDH1KD tx: qHTS for induction of synthetic lethality in tumor cells producing 2HG: qHTS for the HT-1080-IDH1KD cell line; AID 686971, 2013; HT-1080 IDH1 knockdown viability, ATP luminescence, 48 h; Potency, µM (titrated, usually from 46.1 µM), for the others: top-dose activity, negative = toxicity, hits mostly cytotoxic; hit rate 2% among 360,000;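 further: potency means the concentration at half of the fitted maximal effect; 0% = DMSO wells and -100% = cell-free medium wells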
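After a 2 h attachment period, IDH1KD HT-1080 cells took pin-transferred compound for 48 h at 37 °C; ATP-based luminescence after 10 min room-temperature reagent incubation reported viability.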
TDP1 cell noCPT: qHTS for Inhibitors of human tyrosyl-DNA phosphodiesterase 1 (TDP1): qHTS in cells in absence of CPT. DT40 Tdp1-/- hTDP1 cells, no CPT, ATP luminescence, 48 h. Potency, µM (top dose mostly 46.2 µM), without a hit: at the highest dose activity change, negative = growth inhibition, actives largely listed as inhibitors. hit rate 15% among 420,000; further: potency means the concentration at half of the fitted maximal effect; nearly all actives have a fitted effect of over 55% in size
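Chicken DT40 Tdp1-/- cells complemented with human TDP1, screened without camptothecin (DMSO vehicle only), 400 cells/well. Compounds pin-transferred, cells incubated at 37 °C for at least 48 hr. Growth read as ATP-dependent luminescence (CellTiter-Glo, 30 min at RT).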
HT1080-NT tox: qHTS for induction of synthetic lethality in tumor cells producing 2HG: qHTS for the HT-1080-NT fibrosarcoma cell line; hit rate 1.6% among 360,000; HT-1080-NT fibrosarcoma viability, CellTiter-Glo ATP luminescence, 48 h; Potency, µM (doses to about 46.1 µM), for inactives: at the highest dose activity, negative = less viability, most hits filed as cytotoxic;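 further: NT is the 2HG producing partner of a matched IDH1 knockdown line; potency means the concentration at half of the fitted maximal effect; 0% = DMSO-treated cells and -100% = media-only wells without cells; nearly all actives have a fitted effect of over 55% in size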
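HT-1080-NT fibrosarcoma cells (2HG-overproducing), 750 cells/well in RPMI with 5% FBS, dosed after 2 h and incubated 48 h at 37C. CellTiter-Glo luminescence normalized to DMSO and no-cell wells; concentration-response curves fitted and classed.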
DT40 TDP1 CPT: qHTS for Inhibitors of human tyrosyl-DNA phosphodiesterase 1 (TDP1): qHTS in cells in presence of CPT; Potency, µM (top dose mostly 46.2 µM), without a hit: top-dose activity change, negative = growth inhibition, hits mostly inhibitors; hit rate 12% among 420,000; chicken DT40 Tdp1-/-;hTDP1 cells + 20 nM CPT, ATP luminescence, 48 h; further: potency means the concentration at half of the fitted maximal effect; nearly all actives have a fitted effect of over 55% in size
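Cell growth measured by CellTiter-Glo luminescence after a minimum 48 h, 37 C compound exposure with 20 nM CPT in Tdp1-knockout DT40 cells stably expressing hTDP1, seeded 400/well; qHTS titration format.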
ELG1 DNA repair: qHTS screen for small molecules that inhibit ELG1-dependent DNA repair in human embryonic kidney (HEK293T) cells expressing luciferase-tagged ELG1; HEK293T ELG1-luciferase reporter, luminescence, 16 h; DNA damage induced by 5-fluorouridine; Potency, µM (titrated, usually from 46.1 µM), inactives show top-dose activity change, negative = inhibition, actives largely listed as inhibitors; hit rate 2.3% among 330,000; AID 504467, 2011; further: potency means the concentration at half of the fitted maximal effect; nearly all actives have a fitted effect of over 55% in size
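DMSO vehicle served as the neutral condition. Each well held 2,000 cells given 5-fluorouridine plus compound; after 16 hr at 37 °C/5% CO2, ONE-Glo was added and luciferase measured 30 min later.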
An asterisk follows results filed as active; i = inactive; u = inconclusive; x = no result shown. Unless noted, the call rests on the fitted dose curve; in most records, active means well fitted curve in the direction sought with a large enough effect; inconclusive means small, poorly fitted or top-dose-only effect, or another doubt; inactive means no such curve, though single readings can be large; an effect the other way counts as inactive or inconclusive. Unless noted, on the % scale 0 is the no-effect control and ±100 the full control effect.

SMILES	IL-1B inflam inh	HT1080 IDH1KD tx	TDP1 cell noCPT	HT1080-NT tox	DT40 TDP1 CPT	ELG1 DNA repair
COc1ccc2c(CNCCc3cccs3)c(C(=O)O)n(Cc3ccc(F)cc3Cl)c2c1	x	x	6.5µM*	x	8.2µM*	x
CCN(CC(=O)Nc1c(F)cccc1F)C(=O)c1ccc(=O)n(C)n1	5	3%	10%	2%	5%	x
COc1cc(C(=O)NC2CCCc3ccccc32)ccc1OCC(=O)Nc1ccc(F)cc1 (configuration not stated)	0	5%	u	14%	1%	-15%
CCOC(=O)c1ccc(NC(=O)Nc2cccc(OCc3cc(=O)n4ccc(C)cc4n3)c2)cc1	x	x	u	x	-27%	x
CSCC(=O)NC1CCCc2c1cnn2-c1ccc(C)c(C)c1 (configuration not stated)	-7	-6%	u	-4%	-12%	15%
CN(NS(=O)(=O)c1ccccc1)c1nc2ccccc2nc1C(F)(F)F	-21	-6%	-18%	-9%	-17%	-6%
O=C(CCCc1c[nH]c2ccccc12)Nc1ccc2ccccc2c1	-85*	-22%	-22%	-14%	0%	29%
CCN(CC)S(=O)(=O)c1ccc(-c2csc(=Nc3cccc(C(F)(F)F)c3)n2Cc2ccc3c(c2)OCO3)cc1	x	x	9.2µM*	x	u	x
COc1ccc(C(=O)NC(C(=O)NCc2ccccn2)C(C)C)cc1 (configuration not stated)	17	1%	-7%	7%	2%	-1%
Cc1ccc(Nc2c(-c3ccc(C)o3)nc3ccccn23)cc1	x	-16%	13µM*	-13%	u	x
Cc1[nH]c2ccccc2c1CN1CCc2ccccc2C1	u	-1%	12µM*	-17%	10µM*	u
COc1ccc(CC(CC(=O)O)C(=O)Nc2ccc(OC)cc2)cc1 (configuration not stated)	0	-7%	-1%	0%	-1%	-1%
Cc1cc(C)c(C(O)c2ncc(-c3cccc(F)c3)[nH]2)c(C)c1 (configuration not stated)	-16	-21%	u	-15%	u	x
Cc1ccccc1C(=O)N(Cc1sccc1C)C1CCS(=O)(=O)C1 (configuration not stated)	x	x	-13%	x	5%	x
O=C(Nc1ccccn1)c1ccc(Cl)c(S(=O)(=O)N2CCOCC2)c1	8	0%	22%	-1%	3%	-12%
COc1cc(C)ccc1N(CCCN1C(=O)c2cccc3cccc(c23)C1=O)C(=O)c1cccs1	-7	7%	9.2µM*	10%	9.2µM*	21µM*
Cn1c(=O)[nH]c(=O)c2[nH]c(CN3CCN(Cc4ccccc4)CC3)nc21	-13	3%	0%	-2%	13%	0%
O=C(Nc1cc(-c2nc3ccccc3o2)ccc1Cl)c1cccc2c(Cl)cccc12	x	x	-22%	x	u	x
CCOC(=O)c1ccc(N2C(=O)C3C(C2=O)C(C(=O)c2ccc(Cl)cc2)N2CCCC32)cc1 (configuration not stated)	-66*	u	21µM*	u	15µM*	0%
CCCCCCOc1ccccc1C(N)=O	x	x	16µM*	x	u	x
CC(=O)Nc1ccc(S(=O)(=O)N2CCC(N3CCCC3)CC2)cc1	-6	14%	-16%	18%	-17%	-1%
COc1ccc(OC)c(NC(=O)C2(C)CCN2Cc2ccc(SC)cc2)c1 (configuration not stated)	-6	-9%	-30%	3%	7%	x
CCCC(=O)Nc1ccc(N2CCOCC2)cc1	5	-2%	-1%	-6%	-24%	29%
CCN(CC)c1ccc(NC(=O)c2ccc(=O)[nH]c2)cc1S(=O)(=O)Nc1ccccc1OC	-4	u	u	u	u	-8%
COc1ccc(C(=O)c2c3ccc([N+](=O)[O-])cc3[n+]([O-])n2CCCC(N)=O)cc1	5	-1%	21µM*	-30%	9.2µM*	-20%
SMILES	IL-1B inflam inh	HT1080 IDH1KD tx	TDP1 cell noCPT	HT1080-NT tox	DT40 TDP1 CPT	ELG1 DNA repair
CC(C)(C)NC(=O)CN(CCN1CCOCC1)C(=O)CNS(=O)(=O)c1ccccc1	3	9%	0%	11%	10%	1%
CC1=C(C)C(=O)C(C(CCCCCC(=O)O)c2ccccc2)=C(C)C1=O (configuration not stated)	x	x	u	x	17µM*	x
O=C(Nc1cccc(Cl)c1)C1CCN(c2nc3ccccc3nc2C(F)(F)F)CC1	x	x	21µM*	x	u	x
COc1ccc(CCNS(=O)(=O)c2ccc(-c3ccc(=O)[nH]n3)o2)cc1OC	12	15%	5%	16%	10%	1%
C[C@H](NC(=O)C[C@@H]1CC[C@H]2[C@@H](COC[C@H](O)CN2Cc2ccc(C(F)(F)F)cc2)O1)c1ccccc1	1	-2%	21µM*	3%	18µM*	x
CCS(=O)(=O)Nc1cc(C(=O)N[C@H]2CCCCNC2=O)c2c(c1)nc(-c1ccccc1)n2C	x	x	-10%	x	1%	x
Cc1nccn1CC(O)COc1ccc(Cl)cc1Cl (configuration not stated)	-3	-21%	15µM*	u	u	-3%
CCCCCCCN1C(Nc2ccccc2)=NC[C@@H]1Cc1ccccc1	-16	u	18µM*	u	u	-23%
CC(c1nc2ccccc2[nH]1)n1c(=O)c(-c2ccco2)nc2ccccc21 (configuration not stated)	u	-9%	18µM*	-18%	13µM*	x
CCOC(=O)c1c(NC(=O)COC(=O)Cc2c[nH]c3ccccc23)sc(C(=O)N(C)C)c1C	19	-2%	u	-8%	-21%	-22%
CC1(C(=O)Nc2ccc3c(c2)OCCO3)CN(S(C)(=O)=O)CC(=O)N1CCCN1CCOCC1 (configuration not stated)	25	30%	3%	27%	2%	x
O=S(=O)(CCSc1ccc(C(F)(F)F)cn1)c1ccc(Cl)cc1	x	0%	-29%	0%	9%	-4%
CCc1ccc(NC(=O)CSc2nccn2-c2cccc(C)c2C)cc1	x	x	21µM*	x	23µM*	x
C[C@H](CO)N1C[C@H](C)[C@@H](CN(C)Cc2ccccc2)Oc2ccc(NC(=O)CCCCCC(=O)Nc3ccccc3N)cc2C1=O	38	-2%	u	-9%	u	u
COc1cc(C)c(NC(=O)c2cc(C3CC3)nc3c2cnn3C(C)C)cc1OC	-13	-17%	16µM*	0%	u	u
COc1cccc(N2C(C(C)=O)=NN(c3ccccc3)C2c2ccc(N3CCOCC3)cc2)c1 (configuration not stated)	5	-11%	16µM*	-16%	18µM*	u
CN(C)C(=S)Oc1ccccc1C1SCCS1	-1	-7%	u	-3%	0%	x
